Compounds without any hit were thinned out: in the full panel of roughly 83,000, 20% have a hit.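 How to read the values: 0–100, growth inhibition (40 = 60% inhibited); 0, no net growth; -100 to 0, cell death (-40 = 40% of starting cells died; -100 = all dead).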 Values without a mark were called inactive. Activity calls are given as the source filed them. Rule for the calls: active = growth percent below 10; inactive = the rest.
How the values were obtained:
Assay in all cases: NCI-60 one-dose screen, 48 h (100 = growth as untreated, 0 = no growth, -100 = all killed)
Conditions in all cases: 10 µM unless noted
[1] = system: DU-145 prostate
[2] = system: K-562 leukemia
[3] = system: MALME-3M melanoma
[4] = system: MDA-MB-231 breast
[5] = system: RXF 393 renal
[6] = system: SF-268 CNS
[7] = system: SF-295 CNS
[8] = system: SF-539 CNS
[9] = system: M14 melanoma
[10] = system: HCT-15 colon
[11] = system: HT29 colon
[12] = system: SNB-75 CNS
[13] = system: SNB-19 CNS
[14] = system: U251 CNS
[15] = system: PC-3 prostate
[16] = system: SK-MEL-5 melanoma
[17] = system: LOX IMVI melanoma
[18] = system: UACC-257 melanoma
[19] = system: UACC-62 melanoma
[20] = system: SK-MEL-28 melanoma

Row | Structure (SMILES) | growth [1] | growth [2] | growth [3] | growth [4] | growth [5] | growth [6] | growth [7] | growth [8] | growth [9] | growth [10] | growth [11] | growth [12] | growth [13] | growth [14] | growth [15] | growth [16] | growth [17] | growth [18] | growth [19] [%] | growth [20]
1 | CCc1cccc(CC)c1NC(=O)c1sc2nc3c(cc2c1N)CCCC3 | 98.6% | 26.6% | 54.3% | 79.5% | 81.6% | 82.6% | 45.7% | 74.5% | 52% | 55% | 77.4% | 54.2% | 71.3% | 73.4% | 63% | 63.9% | 75.2% | – | – | –
2 | COc1cc(-c2cc3cc(O)ccc3oc2=O)cc(OC)c1OC | 107% | 89.1% | 112% | 72.8% | 101% | 102% | 91.9% | 87.1% | 86.9% | 91.4% | 103% | 65.3% | 95.5% | 99.3% | 85.3% | 93.6% | 103% | – | – | –
3 | CC(=O)c1c(C)[nH]c(-c2nc3ccc(N4CCN(C)CC4)cc3[nH]2)c1-c1ccc(N(C)C)cc1 | 63.9% | 21.1% | 26.7% | 36.1% | 37.2% | 59.4% | 43.2% | 39.3% | – | 4.03% (active) | 9.08% (active) | -9.22% (active) | 42.4% | 51% | 42% | – | – | 36.4% | 21.1 | 45.8%
4 | CC/C=C\C[C@H]1CC=C2C(=O)C=C[C@@H]2CC=CCCCC(=O)O[C@@H](CCCCC)CC=C2C(=O)C=C[C@@H]2CC=CCCCC(=O)O[C@@H](CCCCC)CC=C2C(=O)C=C[C@@H]2CC=CCCCC(=O)O[C@@H](CCCCC)CC=C2C(=O)C=C[C@@H]2CC=CCCCC(=O)O1 | 20.4% [7.9 µM] | 7.46% [7.9 µM] (active) | 26.2% [7.9 µM] | -11.1% [7.9 µM] (active) | -4.76% [7.9 µM] (active) | 12.5% [7.9 µM] | 53.7% [7.9 µM] | 1.99% [7.9 µM] (active) | – | 47.1% [7.9 µM] | 2.5% [7.9 µM] (active) | 65.2% [7.9 µM] | 25.7% [7.9 µM] | – | 13.5% [7.9 µM] | 17.9% [7.9 µM] | -75.8% [7.9 µM] (active) | 54.4% [7.9 µM] | – | 11.9% [7.9 µM]
5 | COc1cccc(-c2nn(-c3ccccc3)cc2-c2ccnc(NCCCO)c2)c1 | 63.8% | 8.63% (active) | 51.4% | 38.4% | 47.6% | 53.7% | 27.1% | 33.5% | 12.8% | 26.3% | 7.65% (active) | 23.4% | 36.3% | 21% | 46.4% | 29.8% | 33.6% | – | – | –
6 | COc1ccc2c3c(c4ccccc4cc13)C(=O)N(CCN(C)CCN)C2=O | -86.6% (active) | -68% (active) | -75.7% (active) | -72.1% (active) | -94.3% (active) | -67.5% (active) | -88.9% (active) | -83% (active) | -83.2% (active) | -67.1% (active) | -65.2% (active) | 8.84% (active) | -36.9% (active) | -86.3% (active) | -63.2% (active) | -98% (active) | -84.8% (active) | – | – | –
7 | COC(=O)[C@]12CC[C@@H](C)[C@H](C)[C@@H]1C1=CC[C@@H]3[C@@]4(C)CC(=O)[C@H](OC(=O)c5ccco5)[C@@]5(C)COC(=C45)C[C@@]3(C)[C@]1(C)CC2 | 37.9% | 23.7% | 21.9% | 40.4% | 44.5% | 40.7% | 35.6% | 39% | 22.2% | 24.1% | 20.1% | 41.7% | 40.4% | 24.9% | 17.3% | -46.1% (active) | 6.2% (active) | – | – | 33%
8 | O=C(NO)c1ccc(Cn2c(=O)n(CCc3ccc(O)cc3)c(=O)c3ccccc32)cc1 | 42.1% | 24.9% | 39.3% | 39.1% | 29.8% | 59.2% | 79.1% | 3.09% (active) | 36.9% | 96.5% | 92.2% | 47.8% | 44.1% | 8.31% (active) | 38.7% | 42.1% | 22.4% | – | – | 17.5%
9 | Cn1cnc2c1c(=O)n(CCC(=O)Nc1ccc(F)cc1)c(=O)n2C | 103% | 108% | 97.1% | 101% | 116% | 105% | 102% | 101% | 101% | 104% | 86.6% | 94.6% | 105% | 96.2% | 91.1% | 107% | 102% | – | – | 110%
10 | COc1cc2ncnc(Nc3ccc(Oc4ccnc(C)c4)c(C)c3)c2cc1NC(=O)CC1CCSS1 (centres undefined) | -7.01% (active) | -50.9% (active) | -27.5% (active) | -27.8% (active) | 8.74% (active) | -53.2% (active) | -65.3% (active) | 1.45% (active) | -65.1% (active) | -72.4% (active) | -80.7% (active) | -3.3% (active) | -32.2% (active) | -13.4% (active) | -50.3% (active) | -89.1% (active) | -87.8% (active) | – | – | -66% (active)
11 | COc1cc2ncnc(Nc3ccc(OCc4cccc(F)c4)c(Cl)c3)c2cc1NC(=O)C1CCCC1 | 78.3% | 91.2% | 107% | 84.5% | 83% | 89.1% | 101% | 96.1% | 71.4% | 80.2% | 82.3% | 69.2% | 83.3% | 91.8% | 63.3% | 95% | 87.5% | – | – | 90.1%
12 | CC(=O)OCCCCCCn1c2ccccc2c2c3c(c4c5ccccc5n(C)c4c21)C(=O)N(O)C3=O | 89.9% | 59.7% | 115% | 64.5% | 100% | 70.2% | 91.5% | 94.3% | 65.4% | 69.5% | 23.7% | 101% | 77.5% | 58.4% | 52.9% | 41.7% | 5.8% (active) | – | – | –
13 | c1ccc(CN2C(c3ccccc3)=Nc3ccccc3C2c2c[nH]c3ccccc23)cc1 (centres undefined) | 85.4% | 4.88% (active) | 55.1% | 26.7% | 42.9% | 71.2% | 45.6% | 58.1% | 28.9% | 35.6% | 15.1% | 59.2% | 49.1% | 35.7% | 29.8% | 42.4% | 15.4% | – | – | –
14 | N#Cc1cnc2cc(OC[C@@H](O)CO)c(NC(=O)C3CCCC3)cc2c1Nc1ccc(OCc2cccc(F)c2)c(Cl)c1 | -90.8% (active) | 0.239% (active) | -48.8% (active) | -58.5% (active) | -62.6% (active) | 23.1% | 1.06% (active) | -32.5% (active) | -53% (active) | 29.4% | -11.3% (active) | -0.333% (active) | 65.3% | 61.9% | -58.9% (active) | 61.5% | -84.8% (active) | – | – | -85.2% (active)
15 | COC(=O)[C@]12CC[C@@H](C)[C@H](C)[C@@H]1C1=CC[C@@H]3[C@@]4(C)C[C@@H](OC(C)=O)[C@H](O)[C@@](C)(CO)[C@@H]4[C@H](O)C[C@@]3(C)[C@]1(C)CC2 | -100% (active) | -62.7% (active) | -69.1% (active) | -62.3% (active) | -88.9% (active) | -84% (active) | -92.2% (active) | -90% (active) | -69.1% (active) | -94.5% (active) | -95.4% (active) | -83.1% (active) | -71.7% (active) | -84.1% (active) | -100% (active) | -98.5% (active) | -100% (active) | – | – | -86% (active)
16 | C=C1C(=O)O[C@H]2[C@H]1CC/C(Cn1cc(-c3ccc(F)cc3)nn1)=C\CC[C@@]1(C)O[C@@H]21 | -71.3% (active) | -20.3% (active) | -58.1% (active) | -46.2% (active) | -68.1% (active) | 5.29% (active) | 86.4% | -34.6% (active) | -40.3% (active) | -78.8% (active) | -84.8% (active) | 85.5% | 66.8% | 20.7% | 28.5% | 36.3% | -89.3% (active) | – | – | –

Source: PubChem BioAssay (NCI)
